Compound activity (PubChem)
Shown are actives, neighbours in structure and some others; about 2.8% of the full set was active somewhere.
PI5P4K alpha inh: inhibitors of human PI5P4K alpha; AID 652105; PI5P4Kalpha enzyme, ADP-Glo luminescence, 60 min; stronger effect = lower value; max response, %; P48426; 1.2% of 330,000 active; active means max response of -50% or lower; inconclusive means between -30% and -50%; inactive means -30% or higher; further: value at the top dose of about 77 µM
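Controls without substrate or without enzyme flank wells where PI5P4Kalpha converts substrate using 5 microM ATP (final). Incubation lasts 60 minutes at room temperature; ADP formed is read by ADP-Glo luminescence.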
Pol iota inh: blocks human DNA polymerase iota activity | Pol iota fluorescent replication assay, 10 min | AID 588590 | Q9UNA4 | Potency, µM (series often up to 115 µM), actives largely listed as inhibitors | 1% of 390,000 active
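Pol iota at 10 nM preincubated 15 min with compounds at room temperature; reaction started with fluorescent substrate, 50 nM final. Fluorescence read kinetically at 0 and 10 min; buffer-only wells as negative control.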
Pol kappa inh: inhibitors of human DNA polymerase kappa; Q9UBT6; purified Pol kappa, fluorescent DNA synthesis assay, 10 min; Potency, µM (highest dose often 107 µM), most hits filed as inhibitors; 0.53% of 400,000 active; AID 588579
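Inhibition of 10 nM Pol kappa is measured by a fluorescent read-out at 0 and 10 min following addition of 50 nM substrate (final), with a 15-min room-temperature compound preincubation.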
WRN inhibitor: inhibitors of human WRN helicase | Q14191 | WRN helicase unwinding, fluorescent forked duplex, kinetic | Potency, µM (doses to about 114 µM), usual class: inhibitors | 0.46% of 360,000 active | AID 651768; further: nearly all actives have a fitted effect of over 55% in size
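Kinetic fluorescence helicase assay: unwinding of a quenched forked DNA duplex (100 nM final) with 2 mM ATP final raises red fluorescence (525/598 nm). Compounds sat 15 min at room temperature with 20 nM WRN beforehand.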
Pol eta inh: blocks human DNA polymerase eta activity | AID 588591 | Potency, µM (top dose mostly 114 µM), usual class: inhibitors | 1.2% of 390,000 active | Q9Y253 | recombinant Pol eta, fluorescent DNA replication assay
Target sequence (Q9Y253 whole entry, looked up): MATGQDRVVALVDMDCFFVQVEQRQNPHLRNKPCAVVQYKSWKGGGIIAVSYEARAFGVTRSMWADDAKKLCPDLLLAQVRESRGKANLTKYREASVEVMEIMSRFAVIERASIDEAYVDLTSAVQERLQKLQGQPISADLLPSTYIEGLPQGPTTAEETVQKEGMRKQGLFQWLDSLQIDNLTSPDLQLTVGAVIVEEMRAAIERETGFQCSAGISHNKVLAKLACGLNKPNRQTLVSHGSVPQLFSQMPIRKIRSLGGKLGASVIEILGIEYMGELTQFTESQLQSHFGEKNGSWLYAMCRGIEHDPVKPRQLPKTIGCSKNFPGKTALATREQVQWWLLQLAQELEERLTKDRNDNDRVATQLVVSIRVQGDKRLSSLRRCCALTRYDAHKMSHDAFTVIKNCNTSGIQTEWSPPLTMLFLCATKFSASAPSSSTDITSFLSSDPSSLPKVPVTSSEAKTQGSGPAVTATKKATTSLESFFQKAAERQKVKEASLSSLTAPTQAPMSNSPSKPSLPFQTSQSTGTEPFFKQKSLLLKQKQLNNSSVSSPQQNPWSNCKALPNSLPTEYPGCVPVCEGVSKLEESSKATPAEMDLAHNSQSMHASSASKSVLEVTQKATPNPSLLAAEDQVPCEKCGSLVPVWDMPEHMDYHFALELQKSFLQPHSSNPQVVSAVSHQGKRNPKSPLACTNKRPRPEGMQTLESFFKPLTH
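Fluorescent replication assay: 50 nM final substrate added after a 15 min room-temperature compound preincubation with 10 nM enzyme. Signal taken at 0 min and again at 10 min.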
POLB inh: inhibitors of human DNA polymerase beta; P06746; Pol beta primer extension/strand displacement, fluorescence kinetic; Potency, µM (doses to about 114 µM), actives largely listed as inhibitors; 1.3% of 340,000 active; AID 485314
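Human Pol beta at 10 nM; strand-displacement substrate 50 nM final. Compound exposure 15 min at room temperature before start, reaction 10 min at room temperature.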
A number is an active result; 0 = inactive; ? = inconclusive; - = no result shown; [ ] = dose if it differs, or a comment. Unless noted, the call rests on the fitted dose curve; in most records, active means well fitted curve in the direction sought with a large enough effect; inconclusive means small, poorly fitted or top-dose-only effect, or another doubt; inactive means no such curve, though single readings can be large; an effect the other way counts as inactive or inconclusive.

SMILES	PI5P4K alpha inh	Pol iota inh	Pol kappa inh	WRN inhibitor	Pol eta inh	POLB inh
CCN(CC)c1ncnc2c1cnn2-c1cc(Cl)ccc1C	-	0	0	-	0	0
Cc1ccc(NC(=S)Nc2cccc(-c3n[nH]c(=S)o3)c2)cc1	-68	0	0	0	0	0
COc1cc(OC)c(OC)cc1/C=C/c1nc2ccccc2o1	-	0	0	-	-	-
O=C(NC(=S)NCCC1=CCCCC1)c1ccccc1Br	-54	0	0	0	?	0
COc1ccc(C(=O)NC2CC2)cc1OC1CCN(Cc2cc(C)c(C)cc2C)CC1	0	0	0	0	0	0
CN(C)c1ccc(CNC(=O)c2ccc3nc(CCc4ccccc4)oc3c2)cc1	-	0	0	-	0	0
Cc1ccc(N2CC(C(=O)Nc3nnc(SCCC4OCCO4)s3)CC2=O)cc1 (stereo not given)	0	0	0	0	?	0
COC1=C/C(=C/c2c(N)n3nc(CC(=O)N4CCCC4)sc3nc2=O)C=CC1=O	-55.5	?	?	0	0	0
C=CCNc1nc(N)c(C(=O)Nc2cc(C)on2)s1	-	0	0	0	0	0
COC(=O)c1ccccc1-c1ccc(/C=C2\C(=O)N(c3ccccc3)N=C2c2ccccc2)o1	0	0	0	0	0	0
COc1ccccc1N1CCN(C(=O)Nc2cn(CC(C)C)c(=O)c3ccccc23)CC1	-	0	0	-	0	0
CC1=C(C(=O)OCc2ccccc2)C(c2ccc3ccccc3c2)NC(=O)N1CCCC(=O)O (stereo not given)	-101.3	?	0	0	0	?
COc1ccc(OC)c(/C=N/NC(=O)c2cc3c(OC)cccc3[nH]2)c1	0	0	0	0	0	0
NC(=O)CC(NSc1ccccc1[N+](=O)[O-])C(=O)O (stereo not given)	-57	?	0	0	0	0
S=c1[nH]nc(-c2cc3c(s2)-c2ccccc2CC3)o1	-89	0	0	0	0	0
CCC(=O)Nc1ccc(C(=O)NNC(=O)C(c2ccccc2)c2ccccc2)cc1	0	0	0	0	?	45µM
O=c1c2c([nH]c3ccccc13)C(=C1CCCC1)CC2	-52	?	40µM	50µM	20µM	32µM
Cc1ccc2sc(N3CCN(C(=O)C4COc5ccccc5O4)CC3)nc2c1C (stereo not given)	-	0	0	-	0	0
COc1cc(Nc2nc3ccc(Cl)cc3nc2-n2nc(C)cc2C)cc(OC)c1	-	0	0	-	0	0
CN1/C(=C\C(=O)COC(=O)c2ccco2)C(C)(C)c2ccccc21	0	0	0	0	0	0
CCc1cnc2ccccc2c1/C=C/c1ccc(N(C)C)cc1	-	0	0	-	-	-
CC(=O)C(C(C)=O)C(NC(=O)c1cccnc1)(C(F)(F)F)C(F)(F)F	-63	0	0	89µM	0	0
Cc1cc(C)cc(NC(=O)N2CCC(CN3CCCCCC3)CC2)c1	-	0	0	-	0	0
N=C1C(c2nc3ccccc3[nH]2)=C(O)CN1c1ccccc1	0	0	0	0	0	0
CC(=O)Nc1ccc(NC(=O)CCc2nc3sc4c(c3c(=O)[nH]2)CCCC4)cc1	?	40µM	0	0	?	-
SMILES	PI5P4K alpha inh	Pol iota inh	Pol kappa inh	WRN inhibitor	Pol eta inh	POLB inh
CN(C)c1ccc(CNC(=O)c2ccc3nc(Cc4ccccc4)oc3c2)cc1	-	28µM	0	-	0	0
CCC(=O)N1c2ccccc2CC1C(=O)NCCc1ccccc1OC (stereo not given)	-	0	0	-	0	0
COc1cc(OC)cc(C(=O)Nc2ccc(NC(=O)c3ccco3)c(Cl)c2)c1	0	25µM	0	0	?	?
CSc1ccc(CCNC(=O)c2cc3cc(S(=O)(=O)N4CCCCC4)ccc3n2C)cc1	-	0	0	-	0	0
CC(=O)c1ccc(NC(=O)CSc2nc(-c3cccc(F)c3)nc3c2c(=O)n(C)c(=O)n3C)cc1	-	0	0	-	0	0
O=C(Cn1ncc(Cl)c(Cl)c1=O)Nc1ccc2c(c1)OCO2	-52	?	0	0[11.6 µM]	?	-
Cc1[nH]c2ccccc2c1N=Nc1cccc(C(=O)O)c1	0	0	0	?	0	0
CCCC(=O)O[C@]1(C(=O)COC(C)=O)CC[C@H]2C3C[C@H](F)C4=CC(=O)C=CC4(C)[C@@]3(F)[C@@H](O)CC21C (stereo not given in full)	-	-	0[19.4 µM]	-	-	-
Cc1c(N2C(=O)c3ccc4c5c(ccc(c35)C2=O)CC4)c(=O)n(-c2ccccc2)n1C	-64	5.6µM	50µM	?	2.8µM	5µM
